Data reported in PubChem BioAssay (NCATS).
Inconclusive results are not listed. Active and inactive are the calls of the source. Calls follow the shape of the dose curve; as a rule, active = well fitted curve in the direction sought with a large enough effect; inconclusive = small, poorly fitted or top-dose-only effect, or another doubt; inactive = no such curve, though single readings can be large; an effect the other way counts as inactive or inconclusive.

What was measured:
[1] = S16 Schwann cell viability assay (CellTiter-Glo assay) (AID 624031);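 also: cellular ATP luminescence as a viability measure; nearly all actives have a fitted effect of over 70% in size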
Method in brief: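 CellTiter-Glo ATP luminescence counter-screen in untransfected S16 rat Schwann cells, 24h compound exposure at 37 degree Celsius after overnight seeding (500-750 cells/well); response scaled between cell-free wells and DMSO (0% activity), curves classed by r2 and magnitude.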

3D7 = experiment: qHTS profiling for inhibitors of Plasmodium falciparum proliferation (AID 504749); also: nearly all actives have a fitted effect of over 60% in size; conditions: P. falciparum in erythrocytes, SYBR Green DNA, 72 h; series mostly up to 12.8 µM
Method in brief: (§1)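 Three-day growth assay of blood-stage parasites in erythrocytes (0.3% parasitemia, 2.5% hematocrit) at 37 C, 5% CO2, quantified by SYBR Green DNA staining after overnight detergent lysis.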

7G8 = experiment: as above; conditions: P. falciparum in erythrocytes, SYBR Green DNA, 72 h; series mostly up to 12.8 µM
Method in brief: as §1

ATS189 = experiment: as above; conditions: P. falciparum in erythrocytes, SYBR Green DNA, 72 h; series mostly up to 12.8 µM
Method in brief: as §1

CP191 = experiment: as above; conditions: P. falciparum in erythrocytes, SYBR Green DNA, 72 h; series mostly up to 12.8 µM
Method in brief: as §1

CP194 = experiment: as above; conditions: P. falciparum in erythrocytes, SYBR Green DNA, 72 h; series mostly up to 12.8 µM
Method in brief: as §1

CP203 = experiment: as above; conditions: P. falciparum in erythrocytes, SYBR Green DNA, 72 h; series mostly up to 12.8 µM
Method in brief: as §1

CP211 = experiment: as above; conditions: P. falciparum in erythrocytes, SYBR Green DNA, 72 h; series mostly up to 12.8 µM
Method in brief: as §1

CP217 = experiment: as above; conditions: P. falciparum in erythrocytes, SYBR Green DNA, 72 h; series mostly up to 12.8 µM
Method in brief: as §1

CP237 = experiment: as above; conditions: P. falciparum in erythrocytes, SYBR Green DNA, 72 h; series mostly up to 12.8 µM
Method in brief: as §1

CP247 = experiment: as above; conditions: P. falciparum in erythrocytes, SYBR Green DNA, 72 h; series mostly up to 12.8 µM
Method in brief: as §1

CP268 = experiment: as above; conditions: P. falciparum in erythrocytes, SYBR Green DNA, 72 h; series mostly up to 12.8 µM
Method in brief: as §1

DIV30 = experiment: as above; conditions: P. falciparum in erythrocytes, SYBR Green DNA, 72 h; series mostly up to 12.8 µM
Method in brief: as §1

Dd2 = experiment: as above; conditions: P. falciparum in erythrocytes, SYBR Green DNA, 72 h; series mostly up to 12.8 µM
Method in brief: as §1

N140 = experiment: as above; conditions: P. falciparum in erythrocytes, SYBR Green DNA, 72 h; series mostly up to 12.8 µM
Method in brief: as §1

P93_24 = experiment: as above; conditions: P. falciparum in erythrocytes, SYBR Green DNA, 72 h; series mostly up to 12.8 µM
Method in brief: as §1

PAD = experiment: as above; conditions: P. falciparum in erythrocytes, SYBR Green DNA, 72 h; series mostly up to 12.8 µM
Method in brief: as §1

PC15 = experiment: as above; conditions: P. falciparum in erythrocytes, SYBR Green DNA, 72 h; series mostly up to 12.8 µM
Method in brief: as §1

PC26 = experiment: as above; conditions: P. falciparum in erythrocytes, SYBR Green DNA, 72 h; series mostly up to 12.8 µM
Method in brief: as §1

PC49 = experiment: as above; conditions: P. falciparum in erythrocytes, SYBR Green DNA, 72 h; series mostly up to 12.8 µM
Method in brief: as §1

Measured: Potency

CC(=O)N(CC(O)CN(C(C)=O)c1c(I)c(C(=O)NC[C@@H](O)CO)c(I)c(C(=O)NC[C@@H](O)CO)c1I)c1c(I)c(C(=O)NC[C@@H](O)CO)c(I)c(C(=O)NC[C@@H](O)CO)c1I
inactive: [1] | 3D7 | 7G8 | ATS189 | CP191 | CP194 | CP203 | CP211 | CP217 | CP237 | CP247 | CP268 | DIV30 | Dd2 | N140 | P93_24 | PAD | PC15 | PC26 | PC49

CC(C)(O/N=C(\C(=O)N[C@@H]1C(=O)N2C(C(=O)[O-])=C(C[n+]3ccccc3)CS[C@@H]12)c1csc(N)n1)C(=O)O
inactive: [1] | 3D7 | 7G8 | ATS189 | CP191 | CP194 | CP203 | CP211 | CP217 | CP237 | CP247 | CP268 | DIV30 | Dd2 | N140 | P93_24 | PAD | PC15 | PC26 | PC49

Cn1c(=O)c2c(ncn2C[C@@H](O)CO)n(C)c1=O
inactive: [1] | 3D7 | 7G8 | ATS189 | CP194 | CP203 | CP211 | CP217 | CP237 | CP247 | CP268 | DIV30 | Dd2 | N140 | P93_24 | PAD | PC15 | PC26 | PC49

O=C(O)/C=C\c1ccc(Cn2ccnc2)cc1
inactive: [1] | 3D7 | 7G8 | ATS189 | CP191 | CP194 | CP203 | CP211 | CP217 | CP237 | CP247 | CP268 | DIV30 | Dd2 | N140 | P93_24 | PAD | PC15 | PC26 | PC49

COc1ccc(C[C@@H]2c3cc(OC)c(OC)cc3CC[N@+]2(C)CCC(=O)OCCCCCOC(=O)CC[N@@+]2(C)CCc3cc(OC)c(OC)cc3[C@H]2Cc2ccc(OC)c(OC)c2)cc1OC
inactive: [1] | 3D7 | 7G8 | ATS189 | CP191 | CP194 | CP203 | CP211 | CP217 | CP237 | CP247 | CP268 | DIV30 | Dd2 | N140 | P93_24 | PAD | PC15 | PC26 | PC49

CO/N=C(/C(=O)NC1C(=O)N2C(C(=O)O)=C(CSc3nc(=O)c(O)nn3C)CSC12)c1csc(N)n1 (configuration not stated)
inactive: [1] | 3D7 | 7G8 | ATS189 | CP191 | CP194 | CP203 | CP211 | CP217 | CP237 | CP247 | CP268 | DIV30 | Dd2 | N140 | P93_24 | PAD | PC15 | PC26 | PC49

O=c1[nH]cnc2c1ncn2C1OC(CO)C(O)C1O (configuration not stated)
inactive: [1] | 3D7 | 7G8 | ATS189 | CP191 | CP194 | CP203 | CP211 | CP217 | CP237 | CP247 | CP268 | DIV30 | Dd2 | P93_24 | PAD | PC15 | PC26 | PC49

C[N+]1(C)CCC[C@@H](OC(=O)C(O)(c2ccccc2)c2ccccc2)C1
inactive: [1] | 3D7 | 7G8 | ATS189 | CP191 | CP194 | CP203 | CP211 | CP217 | CP237 | CP247 | CP268 | DIV30 | Dd2 | N140 | P93_24 | PAD | PC15 | PC26 | PC49

C/C=C\C(=O)N(CC)c1ccccc1C
inactive: [1] | 3D7 | 7G8 | ATS189 | CP191 | CP194 | CP203 | CP211 | CP217 | CP237 | CP247 | CP268 | DIV30 | Dd2 | N140 | P93_24 | PAD | PC15 | PC26 | PC49

CC1(C)Oc2ccc(C#N)cc2[C@H](N2CCCC2=O)[C@H]1O
inactive: [1] | 3D7 | 7G8 | ATS189 | CP191 | CP194 | CP203 | CP211 | CP217 | CP237 | CP247 | CP268 | DIV30 | Dd2 | N140 | P93_24 | PAD | PC15 | PC26 | PC49

CCN1C(=O)N[C@@H](c2ccccc2)C1=O
inactive: [1] | 3D7 | 7G8 | ATS189 | CP191 | CP194 | CP203 | CP211 | CP217 | CP237 | CP247 | CP268 | DIV30 | Dd2 | N140 | P93_24 | PAD | PC15 | PC26 | PC49

C[C@@H](C(=O)O)c1ccc(C(=O)c2cccs2)cc1
inactive: 3D7 | 7G8 | ATS189 | CP191 | CP194 | CP203 | CP211 | CP217 | CP237 | CP247 | CP268 | DIV30 | Dd2 | N140 | P93_24 | PAD | PC15 | PC26 | PC49

CC1(C)S[C@@H]2[C@H](NC(=O)[C@H](C(=O)O)c3ccsc3)C(=O)N2[C@H]1C(=O)O
inactive: [1] | 3D7 | 7G8 | ATS189 | CP191 | CP194 | CP203 | CP211 | CP217 | CP237 | CP247 | CP268 | DIV30 | Dd2 | N140 | P93_24 | PAD | PC15 | PC26 | PC49

CN[C@@H](CC(C)C)C(=O)N[C@@H]1C(=O)N[C@H](CC(N)=O)C(=O)N[C@@H]2C(=O)N[C@H]3C(=O)N[C@H](C(=O)N[C@H](C(=O)O)c4cc(O)cc(O)c4-c4cc3ccc4O)[C@H](O)c3ccc(c(Cl)c3)Oc3cc2cc(c3O[C@H]2O[C@@H](CO)[C@@H](O)[C@@H](O)[C@@H]2O[C@@H]2C[C@](C)(N)[C@H](O)[C@H](C)O2)Oc2ccc(cc2Cl)[C@@H]1O
inactive: [1] | 3D7 | 7G8 | ATS189 | CP191 | CP194 | CP203 | CP211 | CP217 | CP237 | CP247 | CP268 | DIV30 | Dd2 | N140 | P93_24 | PAD | PC15 | PC26 | PC49

CN[C@@H]1[C@H](O[C@@H]2O[C@H](CO)[C@@H](N)[C@H](O)[C@@H]2O)O[C@H]2C[C@@H](N)[C@@H](O[C@H]3[C@@H](O)[C@H](O)[C@H](N)C[C@@H]3N)O[C@H]2[C@H]1O
inactive: [1] | 3D7 | 7G8 | ATS189 | CP191 | CP194 | CP203 | CP211 | CP217 | CP237 | CP247 | CP268 | DIV30 | Dd2 | N140 | P93_24 | PAD | PC15 | PC26 | PC49

COc1c(O)cc2c(c1O)[C@@H]1O[C@@H](CO)[C@@H](O)[C@@H](O)[C@@H]1OC2=O
inactive: [1] | 3D7 | 7G8 | ATS189 | CP191 | CP194 | CP203 | CP211 | CP217 | CP237 | CP247 | CP268 | DIV30 | Dd2 | N140 | P93_24 | PAD | PC15 | PC26 | PC49
